Most compounds without a hit are left out; they make up all but 12% or so of the library.
G9a inh: inhibitors of human histone lysine methyltransferase G9a | actives 8.8% (n = 350,000) | G9a H3K9 monomethylation, AlphaScreen, 2 h | Potency, µM (top dose mostly 102 µM), for inactives: top-dose activity, negative = inhibition, actives largely listed as inhibitors | AID 504332 | Q96KQ7; also: % is scaled to controls: 0 for no effect and ±100 for the full control effect; nearly all actives have a fitted effect of over 75% in size
Target sequence (Q96KQ7 913-1193 limits assumed): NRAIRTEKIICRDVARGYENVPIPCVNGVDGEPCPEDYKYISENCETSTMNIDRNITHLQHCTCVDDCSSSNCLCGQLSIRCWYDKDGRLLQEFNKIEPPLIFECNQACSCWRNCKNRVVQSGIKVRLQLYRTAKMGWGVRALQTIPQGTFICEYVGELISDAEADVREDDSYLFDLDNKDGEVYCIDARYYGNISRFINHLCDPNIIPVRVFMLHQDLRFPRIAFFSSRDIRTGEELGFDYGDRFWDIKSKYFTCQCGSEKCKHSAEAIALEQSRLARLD
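Enzyme 20 nM + cpd, 15 min RT; add b-H3K9 pep 500 nM / SAM 20 uM; 2 h RT; anti-H3K9me1 Ab 0.5 ug/mL + SA donor / anti-rabbit acceptor beads 20 ug/mL each, 10 min; AlphaScreen read.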
JMJD2A Tudor inh: blocks the human JMJD2A Tudor domain; Potency, µM (series often up to 114 µM), without a hit: at the top dose activity change, negative = inhibition, hits mostly inhibitors; AID 504339; AlphaScreen JMJD2A-Tudor / H3K4me3 peptide binding; actives 4.4% (n = 390,000); O75164; also: % is scaled to controls: 0 for no effect and ±100 for the full control effect; nearly all actives have a fitted effect of over 50% in size
HP1b binding inh: blocks HP1-beta chromodomain binding to methylated histone tails; AlphaScreen HP1-beta / biotin-H3K9me3 peptide binding; Potency, µM (highest dose often 114 µM), inactives show at the highest dose activity change, negative = inhibition, most hits filed as inhibitors; P83916; actives 0.56% (n = 390,000); also: nearly all actives have a fitted effect of over 70% in size
Target sequence (P83916 whole entry, looked up): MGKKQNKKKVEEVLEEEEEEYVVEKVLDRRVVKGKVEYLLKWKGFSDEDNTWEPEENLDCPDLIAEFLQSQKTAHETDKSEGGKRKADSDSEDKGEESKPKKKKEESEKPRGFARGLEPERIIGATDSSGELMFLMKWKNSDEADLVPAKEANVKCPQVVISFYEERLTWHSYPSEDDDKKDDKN
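Compound inhibition of the preformed complex between 50 nM HP1-beta and 50 nM biotinylated H3K9me3 peptide was read by AlphaScreen. Buffer was PBS pH 7.4 with 0.01% Tween-20. Incubations ran 30 min at room temperature, with 10 ug/mL donor/acceptor beads.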
PLK1 PBD block: blocks phosphopeptide binding to human PLK1 polo-box domain; P53350; Plk1 PBD binding of FITC phosphopeptide, fluorescence polarization; Potency, µM, for inactives: max response, negative = inhibition, hits mostly inhibitors; actives 2.8% (n = 360,000); AID 720504; also: series mostly up to about 57 µM; % is scaled to controls: 0 for no effect and ±100 for the full control effect; nearly all actives have a fitted effect of over 65% in size
BAZ2B inh: BAZ2B (human) inhibition; Q9UIF8; AlphaScreen BAZ2B-H3K14Ac peptide displacement; Potency, µM (series often up to 114 µM), for the others: at the top dose activity change, negative = inhibition, most hits filed as inhibitors; actives 4.4% (n = 360,000); AID 504333; also: % is scaled to controls: 0 for no effect and ±100 for the full control effect; nearly all actives have a fitted effect of over 60% in size
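Inhibition is scored as reduced AlphaScreen emission. The BAZ2B/b-H3(5-23)K14Ac complex (50 nM each) in PBS pH 7.4, 0.01% Tween-20 meets compound (up to 110 uM) for 30 min at RT before bead addition.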
Sfp PPTase inh: blocks B. subtilis Sfp PPTase activity; Biochemical Sfp PPTase activity, qHTS; actives 3.5% (n = 310,000); AID 1490; Potency, µM, without a hit: largest response in the series, negative = inhibition, most hits filed as inhibitors;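 also: the enzyme is Sfp with the accession as filed and its product quenches rhodamine fluorescence; 0% = enzyme reaction without inhibitor and -100% = no enzyme wells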
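With Hepes-Na pH 7.6 buffer containing 10 mM MgCl2, Sfp (15 nM) modified BHQ-2-YbbR (12.5 uM) using rhodamine-CoA (5 uM). Two reads 30 minutes apart at 525/598 nm yielded each well's rate.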
An asterisk follows results filed as active; u = inconclusive; x = not tested or not shown; [ ] = another dose, or the depositor's remark. Calls follow the shape of the dose curve; as a rule, active = well fitted curve in the direction sought with a large enough effect; inconclusive = small, poorly fitted or top-dose-only effect, or another doubt; inactive = no such curve, though single readings can be large; an effect the other way counts as inactive or inconclusive. Potency is read from the fitted curve at half-maximal effect.

SMILES	G9a inh	JMJD2A Tudor inh	HP1b binding inh	PLK1 PBD block	BAZ2B inh	Sfp PPTase inh
O=C(C[n+]1cc(-c2ccc(Cl)cc2)n2c1CCCCC2)c1ccccc1	11%[12.7 µM]	-19%	46%	-15%	-4%	2%
O=S(=O)([O-])CCC[n+]1c(/C=C\Nc2ccccc2)oc2ccc(-c3ccccc3)cc21	-35%	x	x	x	79µM*	-3%
O=C(COC(=O)CNC(=O)c1ccccc1)Nc1nnc(-c2ccccc2)o1	45µM*	u	51%	0%	u	x
CCC1Oc2ccc(C)cc2N(CC(=O)NCCN2CCOCC2)C1=O (centres undefined)	9%	-17%	-4%	-10%	10%	20%
CCOC(=O)c1c(NC(=O)C2C3C=CC(C3)C2C(=O)O)sc2c1CC(C)CC2 (centres undefined)	u	-27%	49%	-16%	-27%	25%
S=C1NCCc2ccc(Cl)cc2C1c1ccccc1 (centres undefined)	-17%[59 µM]	u	u	-8%	40µM*	14%
Cc1c(N=Nc2ccc(O)cc2)c(=O)n(-c2ccccc2)n1C	-1%	-22%	14%	-6%	u	13%
Cn1c(=S)c2[nH]c(SCCN3CCCC3)nc2n(C)c1=O	-142%[59 µM]	u	7%	-28%	u	40µM*
CS(=O)(=O)c1ccc(Cl)c(NC(=O)CSc2nnc(-c3cccs3)n2N)c1	-7%[2.33 µM]	-1%	31%	2%	10%	x
S=c1[nH]nc(-c2ccccn2)n1/N=C/c1ccccc1	u	2.8µM*	-3%	-11%	11µM*	40µM*
O=C(Cn1cnc2c(NCc3ccccc3)ncnc21)NCc1nc2ccccc2[nH]1	x	-24%	39%	-10%	x	x
CCc1ccc(NC(=O)CSc2nc(C)c(C(=O)Nc3ccccc3)c(-c3ccc(OC)c(OC)c3)c2C#N)cc1	9%[59 µM]	-21%	10%	x	-10%	x
COc1cc(O)oc1C=Nc1ccc(Oc2ccccc2)cc1	45µM*	u	1%	2%	u	-14%
Cc1nc2sccn2c1-c1csc(NCc2ccccc2)n1	u	63µM*	u	u	u	-16%
O=C(COc1ccccc1)Nn1cnc2ccccc21	20µM*	-15%	31%	u	u	u
OC(c1ccc(Cl)c(Cl)c1)c1ncc(-c2ccccc2C(F)(F)F)[nH]1 (centres undefined)	x	x	x	1%	x	x
COc1ccc(CN(C(=O)Nc2ccccc2)c2ccccn2)cc1OC	-23%[59 µM]	-6%	55%	x	u	x
COc1ccc(N(Cc2ccccc2)C(=O)c2nc(S(C)(=O)=O)ncc2Cl)cc1	11µM*	-14%	40%	x	-11%	x
O=C(N/N=C/c1cc(Cl)cc([N+](=O)[O-])c1O)c1cccc(S(=O)(=O)N2CCOCC2)c1	50µM*	40µM*	-32%	-7%	25µM*	x
CCN(CC)c1ccc(NC(=O)COc2ccccc2C)cc1S(=O)(=O)Nc1ccccc1OC	10µM*	u	u	5.3µM*	-7%	20µM*
COc1ccc2[nH]c3c(c2c1)CCN1C(=O)N([C@@H](C)C(=O)NCCc2ccc(F)cc2)C(=O)[C@]31C	50µM*	u	-8%	-1%	u	9%
COc1ccc(O)c(/C=N/NC(=O)c2ccc(OCc3cccc(Br)c3)cc2)c1	35%[2.33 µM]	35µM*	19%	-3%	u	-7%
CS(=O)(=O)N(CC(=O)NCc1ccco1)Cc1ccc(Cl)cc1	u	-25%	20%	u	-24%	28µM*
CN(C)CCCN(C(=O)c1ccc(S(=O)(=O)N2CCCCC2)cc1)c1nc2cc3c(cc2s1)OCO3	50µM*	u	u	-7%	u	-14%
CCOc1ccc(OCCNC2CCCC2)cc1	u	3.2µM*	u	3%	17%	u
SMILES	G9a inh	JMJD2A Tudor inh	HP1b binding inh	PLK1 PBD block	BAZ2B inh	Sfp PPTase inh
O=C1c2ccccc2C(O)(c2ccccc2)N1CCc1ccccc1 (centres undefined)	26%	-7%	41%	1%	0%	7%
C=CC[C@H](CC(=O)OC(C)(C)C)C(=O)OC[C@H]1CCCN1C(=O)[C@@H](CC=C)CC(=O)N(CCO)Cc1ccccc1	x	-14%	60%	-23%	x	x
COc1ccc2c(c1OC)C(=O)N(c1ccc(OCc3ccccc3)cc1)C2=O	-11%	-10%	1%	-3%	u	-2%
CC1(C)CC(=O)c2c(O)cc(OCC(=O)N3CCN(c4ccccc4)CC3)cc2O1	-27%	-35%	2%	-14%	u	2%
C[C@]12CCC3c4ccc(O)cc4CCC3C1CCC2OC(=O)CCC1CCCC1 (some centres undefined)	-22%[2.33 µM]	x	x	x	x	37%
O=C1c2ccccc2C(Nc2cccc(C(F)(F)F)c2)N1Cc1ccco1 (centres undefined)	71µM*	u	18%	-20%	-7%	40µM*
O=C(OCC#CCSc1nnc(-c2cccc3ccccc23)o1)c1cc2ccccc2s1	x	0%	x	x	x	x
COc1cccc(CCn2c(N)cc(=O)[nH]c2=S)c1OC	x	1%	46%	x	x	x
COC(=O)C[C@H]1C[C@H]2c3cc(NC(=O)C4CCOCC4)ccc3O[C@H]2[C@H](CO)O1	x	x	x	-3%	x	x
CCC1CC=CC2C1C(=O)N(Cc1ccccc1)C2c1ccc(OC)c(Cl)c1 (centres undefined)	x	7%	43%	x	x	u
CC(NC(=O)COC(=O)CCc1nc2ccccc2c(=O)[nH]1)c1ccccc1 (centres undefined)	u	-9%	39%	-8%	-17%	4%
CC1CCN(CCCN2C(=O)C3C(C(=O)Nc4ccc(Cl)cc4)C4C=CC3(O4)C2C(=O)NC2CCCCC2)CC1 (centres undefined)	40µM*	-15%	-11%	-10%	-3%	9%
Cc1cc[n+](-c2nc3ccccc3nc2C(=C=[N-])C#N)cc1	50µM*	-12%	20%	-9%	-6%	-29%
Oc1c(C(c2ccc(Cl)cc2)N2CCCC2)cc(Cl)c2cccnc12 (centres undefined)	25µM*	28µM*	11%	u	32µM*	-70%
COc1ccc(N2CCN(C(=O)C3CCCN(S(=O)(=O)c4ccc(C)cc4)C3)CC2)cc1 (centres undefined)	u	-30%	u	4%	40µM*	2%
COc1ccc(CCC(=O)N2CCCC(Nc3ccc(OC)cc3)C2)cc1 (centres undefined)	40µM*	-28%	-11%	-6%	u	13%
CCc1ccccc1-n1c(SCC(=O)Nc2ccc(C)cc2)nc2n[nH]c(C)c2c1=N	7%[59 µM]	-8%	45%	x	-2%	x
CC(=O)OCC1(C)CN(c2ccccc2)N(C(C)=O)C1=O (centres undefined)	25µM*	-11%	28%	-11%	-15%	-38%
COc1cc(C(=O)NCc2nnc(SCC(=O)NC3CCCCC3)o2)cc(OC)c1OC	16%	3%	57%	7%	-8%	8%
O=C(Cc1cccs1)Nc1nnc(SCC(=O)NC2CCCCC2)s1	u	-17%[57.1 µM]	5%	-5%	0%	0%
CN1OC[C@@H]2CN[C@H](c3cccc(-c4ccccc4)c3)C[C@@H]21	x	-21%	11%	-16%	x	x
S=C(NCCCc1cnc[nH]1)NCCCN(CCc1ccccc1)c1ccc(Br)cn1	x	56µM*	u	x	x	x

Assay outcomes deposited in PubChem by National Center for Advancing Translational Sciences (NCATS).
